Data on six molecules can be found in PubChem BioAssay.

Activity calls are given as the source filed them.

The test system of test [1] is Plasmodium falciparum Sir2 (PF13_0152, Sir2A). Briefly: pfSir2 binders on small-molecule microarrays, primary screen, biochemical, small-molecule microarray, 635 nm fluorescence (AID 1098).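 Further: score merges spot fluorescence intensity with its signal-to-noise ratio.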 The settings on record: small-molecule microarray binding, fluorescence 635 nm; higher = more signal.
Test [2] can be described thus: small-molecule microarray binders of probe aDKK1, primary screen, biochemical, biotinylated probe, 635/667 nm fluorescence (AID 1099).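 Further: score merges 667nm spot fluorescence with signal to noise across triplicate slides.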 As to conditions: higher = more signal.
Test [3] can be described thus: small-molecule microarray binders of probe aCHRDL2, primary screen, biochemical, biotinylated probe, 635/667 nm fluorescence (AID 1100). As to conditions: higher = more signal.
Test [4] in a line: splicing luciferase reporter signal modulators, primary screen, spliceosome inhibition project, cell-based, HEK293, splice +/- reporter (AID 1101).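 Further: HEK293 cells carrying a splicing-competent luciferase reporter gene; test concentration not given here.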 The settings on record: luminescence, 24 h, higher = more signal, called active from +8 up or from −8 down.
Test [5] addresses Fibroblast growth factor 10 (Homo sapiens) (UniProt O15520). Briefly: FGF10 binders on small-molecule microarrays, primary screen, biochemical, small-molecule microarray, 635 nm fluorescence (AID 1102). The settings on record: FGF10 binding, fluorescence 635 nm, higher = more signal.
Test [6] concerns glycogen synthase kinase-3 (GSK3A per assay name; protocol says GSK3B). Put plainly: GSK3 binders on small-molecule microarrays, primary screen, biochemical, small-molecule microarray, 635 nm fluorescence, GSK3A (AID 1103). Further: the record names both GSK3A and GSK3B. As to conditions: small-molecule microarray binding, fluorescence 635 nm; higher = more signal.
The target in test [7] is Epidermal growth factor receptor (Homo sapiens) (UniProt P00533). Briefly: EGFR binders on small-molecule microarrays, primary screen, biochemical, small-molecule microarray, 635 nm fluorescence (AID 1104).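 Further: score merges 667 nm emission intensity with spot signal to noise over triplicate slides.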 As to conditions: EGFR binding, higher = more signal.
Test [8] addresses Follistatin-related protein 3 (Homo sapiens) (UniProt O95633). Put plainly: FSTL3 binders on small-molecule microarrays, primary screen, biochemical, small-molecule microarray, 635 nm fluorescence (AID 1105).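 Further: score merges emission near 667 nm and signal to noise per printed spot across three slides.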 The settings on record: FSTL3 binding, higher = more signal.
Test [9] deals with Dickkopf-related protein 1 (Homo sapiens) (UniProt O94907). Briefly: DKK1 binders on small-molecule microarrays, primary screen, biochemical, small-molecule microarray, 635 nm fluorescence scan (AID 1106).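 Further: score merges emission near 667 nm with signal to noise over three replicate slides.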 The settings on record: DKK1 binding, higher = more signal.
Test [10] has as its system Inhibin beta A chain (activin A). Put plainly: INHBA (activin A) binders on microarrays, primary screen, biochemical, small-molecule microarray, 635 nm fluorescence scan (AID 1107).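 Further: mouse activin A protein probed at 4.33 µg/mL on printed slides; score merges bound-protein fluorescence near 667 nm with spot signal-to-noise.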 As to conditions: small-molecule microarray binding, higher = more signal.
Test [11] concerns Human papillomavirus type 1a protein E7 (residues 44-93). Put plainly: HPV1a E7 fragment binders on microarrays, primary screen, biochemical, small-molecule microarray, residues 44-93, 635 nm fluorescence (AID 1108).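 Further: E7 fragment applied at 1 µg/mL in TBST for 1 h at 4 C; score combines spot fluorescence with its signal to noise ratio.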 The settings on record: small-molecule microarray binding, fluorescence 635 nm; higher = more signal.
The nature of test [12]: modulators of HCV replicon luciferase signal, primary screen, HCV replication inhibitor project, Huh7 cells, luciferase reporter (AID 1109).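 Further: huh7 hepatoma cells harbouring a luciferase neomycin HCV replicon reporter; luciferase luminescence as measure of HCV replicon replication; test concentration not given here.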 As to conditions: 48 h, higher = more signal.
Test [13] deals with Left-right determination factor 2 (Homo sapiens) (UniProt O00292). Briefly: LEFTY2 binders on small-molecule microarrays, primary screen, biochemical, small-molecule microarray, 635 nm fluorescence scan (AID 1110). The settings on record: LEFTY2 binding, higher = more signal.
Test [14] concerns the target Calmodulin-1 (Homo sapiens) (UniProt P0DP23). Put plainly: CALM1 binders on microarrays, EGTA buffer, profiling panel, biochemical, small-molecule microarray, Cy5-labelled CALM1 (AID 1111).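 Further: labelled calmodulin applied in Tris saline Tween buffer holding calcium plus EGTA and DTT.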 The settings on record: Cy5-CALM1 binding fluorescence, higher = more signal.
Test [15] has the same target. Put plainly: calcium-bound CALM1 binders on microarrays, profiling panel, artefact control for SMM control-protein annotation, biochemical, small-molecule microarray, Cy5-labelled CALM1, plus calcium (AID 1112).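 Further: score merges spot fluorescence with signal to noise from triplicate slides.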 The settings on record: Cy5-CALM1 binding fluorescence, higher = more signal.
Test [16] can be described thus: small-molecule microarray binders of probe aWnt5a, primary screen, biochemical, biotinylated probe, 635/667 nm fluorescence (AID 1113).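 Further: score merges 667 nm fluorescence intensity with signal-to-noise per printed feature.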 As to conditions: higher = more signal.
Test [17] in a line: small-molecule microarray binders of probe aShh, primary screen, biochemical, biotinylated probe, 635/667 nm fluorescence (AID 1114).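 Further: probe is biotin-labelled aShh protein from a stem cell growth factor screen; measures binding of labelled protein to compounds printed on the slide; score merges feature fluorescence at 667 nm with signal-to-noise.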 The settings on record: higher = more signal.
Test [18] can be described thus: small-molecule microarray binders of probe aNog, primary screen, biochemical, biotinylated probe, 635/667 nm fluorescence (AID 1115).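 Further: probe is biotinylated aNog protein used at 0.15 µg/mL for 1 h at 4 C; z-score combines 667 nm fluorescence of each spot with its signal to noise.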 As to conditions: higher = more signal.
The target in test [19] is Torsin-1A-interacting protein 1 (Homo sapiens) (UniProt Q5JTV8). Briefly: LAP1 binders from COS7 cell lysate, primary screen, small-molecule microarray, 635/667 nm fluorescence (AID 1116). The settings on record: COS7-hLAP1 lysate binding, 635 nm fluorescence, higher = more signal.
In test [20] the target is Alpha-bungarotoxin (Bungarus multicinctus) (UniProt P60615). Briefly: alpha-bungarotoxin binders on microarray, profiling panel, artefact control for SMM control protein annotation, biochemical, small-molecule microarray, Alexa647 label, 635/667 nm fluorescence (AID 1117). As to conditions: alpha-BTX-A647 binding fluorescence, higher = more signal.
Alpha-bungarotoxin (Bungarus multicinctus), sequence (P60615 whole entry, looked up): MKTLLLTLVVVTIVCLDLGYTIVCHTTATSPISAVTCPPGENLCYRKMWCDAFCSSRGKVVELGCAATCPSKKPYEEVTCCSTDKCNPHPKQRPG

Fibroblast growth factor 10 (Homo sapiens), sequence (O15520 whole entry, looked up): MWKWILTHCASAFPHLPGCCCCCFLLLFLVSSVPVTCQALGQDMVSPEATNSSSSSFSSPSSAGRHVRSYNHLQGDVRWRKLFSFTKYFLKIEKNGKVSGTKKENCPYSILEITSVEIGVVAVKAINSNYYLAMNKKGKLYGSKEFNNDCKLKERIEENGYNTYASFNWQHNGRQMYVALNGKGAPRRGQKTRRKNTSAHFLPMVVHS
Dickkopf-related protein 1 (Homo sapiens), sequence (O94907 whole entry, looked up): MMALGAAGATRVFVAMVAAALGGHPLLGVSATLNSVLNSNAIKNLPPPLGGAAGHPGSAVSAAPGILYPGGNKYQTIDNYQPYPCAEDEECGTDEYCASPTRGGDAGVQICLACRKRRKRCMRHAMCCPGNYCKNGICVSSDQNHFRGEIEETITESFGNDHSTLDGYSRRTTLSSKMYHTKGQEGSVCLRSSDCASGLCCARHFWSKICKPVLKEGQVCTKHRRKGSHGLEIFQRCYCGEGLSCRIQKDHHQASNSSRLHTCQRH
Left-right determination factor 2 (Homo sapiens), sequence (O00292 whole entry, looked up): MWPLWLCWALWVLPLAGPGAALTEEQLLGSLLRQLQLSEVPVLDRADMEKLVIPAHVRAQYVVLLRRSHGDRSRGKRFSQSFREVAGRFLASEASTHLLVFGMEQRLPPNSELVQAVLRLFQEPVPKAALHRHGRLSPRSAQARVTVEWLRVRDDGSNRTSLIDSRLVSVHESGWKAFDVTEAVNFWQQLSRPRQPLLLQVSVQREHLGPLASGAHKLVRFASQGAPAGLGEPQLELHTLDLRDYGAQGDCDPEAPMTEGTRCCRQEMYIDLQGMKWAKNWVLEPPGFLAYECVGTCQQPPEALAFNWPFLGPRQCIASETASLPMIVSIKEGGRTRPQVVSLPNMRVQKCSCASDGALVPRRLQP
Torsin-1A-interacting protein 1 (Homo sapiens), sequence (Q5JTV8 whole entry, looked up): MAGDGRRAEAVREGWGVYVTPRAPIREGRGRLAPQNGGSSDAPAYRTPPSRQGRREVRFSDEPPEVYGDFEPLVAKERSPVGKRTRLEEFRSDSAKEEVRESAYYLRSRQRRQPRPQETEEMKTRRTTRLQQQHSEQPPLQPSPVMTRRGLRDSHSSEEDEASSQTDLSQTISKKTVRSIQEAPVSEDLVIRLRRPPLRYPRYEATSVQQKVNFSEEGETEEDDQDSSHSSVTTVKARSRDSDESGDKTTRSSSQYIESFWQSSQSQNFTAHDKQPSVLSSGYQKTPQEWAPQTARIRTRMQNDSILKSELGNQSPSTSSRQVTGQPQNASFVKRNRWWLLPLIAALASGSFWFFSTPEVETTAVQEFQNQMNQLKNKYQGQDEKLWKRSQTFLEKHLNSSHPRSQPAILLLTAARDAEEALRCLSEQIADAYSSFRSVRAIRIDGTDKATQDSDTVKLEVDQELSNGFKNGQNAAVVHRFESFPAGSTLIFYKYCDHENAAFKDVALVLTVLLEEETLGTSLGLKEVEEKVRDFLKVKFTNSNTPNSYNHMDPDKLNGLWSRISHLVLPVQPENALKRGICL
Epidermal growth factor receptor (Homo sapiens), sequence (P00533 whole entry, looked up): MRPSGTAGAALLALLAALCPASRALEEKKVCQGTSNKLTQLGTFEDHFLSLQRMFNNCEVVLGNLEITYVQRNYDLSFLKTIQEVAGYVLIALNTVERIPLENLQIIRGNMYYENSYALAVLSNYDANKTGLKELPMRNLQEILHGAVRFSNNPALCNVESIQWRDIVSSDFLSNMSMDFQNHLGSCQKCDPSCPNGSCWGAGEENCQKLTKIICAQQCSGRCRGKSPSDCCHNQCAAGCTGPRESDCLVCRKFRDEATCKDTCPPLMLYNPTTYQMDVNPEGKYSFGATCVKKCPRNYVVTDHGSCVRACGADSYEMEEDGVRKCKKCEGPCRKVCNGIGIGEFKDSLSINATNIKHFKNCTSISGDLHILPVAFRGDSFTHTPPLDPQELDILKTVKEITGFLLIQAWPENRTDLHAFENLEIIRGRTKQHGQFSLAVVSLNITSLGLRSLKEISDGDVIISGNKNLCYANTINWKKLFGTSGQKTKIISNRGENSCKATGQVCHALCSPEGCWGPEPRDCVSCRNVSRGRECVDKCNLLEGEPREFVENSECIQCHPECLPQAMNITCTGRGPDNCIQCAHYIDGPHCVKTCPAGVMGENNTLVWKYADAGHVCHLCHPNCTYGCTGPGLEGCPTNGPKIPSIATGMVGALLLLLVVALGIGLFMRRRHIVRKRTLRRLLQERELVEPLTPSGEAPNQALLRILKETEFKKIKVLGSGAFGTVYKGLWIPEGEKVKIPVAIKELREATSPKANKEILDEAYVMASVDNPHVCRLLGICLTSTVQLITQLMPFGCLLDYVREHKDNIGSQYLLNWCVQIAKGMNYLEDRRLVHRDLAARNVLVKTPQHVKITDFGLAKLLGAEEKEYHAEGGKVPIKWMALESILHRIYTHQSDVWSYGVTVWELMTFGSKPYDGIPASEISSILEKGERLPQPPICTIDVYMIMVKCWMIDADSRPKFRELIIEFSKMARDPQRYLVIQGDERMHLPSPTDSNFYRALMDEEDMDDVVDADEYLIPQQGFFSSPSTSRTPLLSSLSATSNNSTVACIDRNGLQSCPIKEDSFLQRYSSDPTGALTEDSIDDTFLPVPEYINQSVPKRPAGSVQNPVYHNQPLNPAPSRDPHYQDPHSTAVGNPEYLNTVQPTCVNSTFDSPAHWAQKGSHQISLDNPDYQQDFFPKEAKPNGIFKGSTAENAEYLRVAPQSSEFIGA
Follistatin-related protein 3 (Homo sapiens), sequence (O95633 whole entry, looked up): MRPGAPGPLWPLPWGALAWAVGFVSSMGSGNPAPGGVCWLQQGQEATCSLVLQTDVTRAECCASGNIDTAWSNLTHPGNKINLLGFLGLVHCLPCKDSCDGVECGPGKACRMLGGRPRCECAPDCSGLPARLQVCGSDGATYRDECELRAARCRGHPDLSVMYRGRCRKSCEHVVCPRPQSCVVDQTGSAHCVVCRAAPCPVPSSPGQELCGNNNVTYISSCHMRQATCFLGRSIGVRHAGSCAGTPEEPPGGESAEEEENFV

Consider `O=C1OCCC=C[C@H]2OC34C=CCN(Cn5nnc6ccccc65)C(=O)[C@H]3N(CCO)C(=O)[C@@H]4C12` (stereo not given in full), for which the composite z-score in test [1] was 1.34; in test [2] it was 0.362; in test [3], 0.254; in test [5] it was -1.55; in [6] it was -1.6; in test [7], -1.77. Also, the composite z-score is -1.04 in test [8]; -1.64 in test [9]; -0.539 in test [10]; -1.59 in [11]; -2.07 in test [13]; -0.4 in test [14]. Besides, the composite z-score in test [15] was 0.262; in test [16], -0.252; in test [17], -0.262; in [18], 0.328; in [19], -0.618; in test [20], 1.1. Further, the z-score in test [4] was -0.456 (inactive); in test [12] it was -0.772.
As to `C#CCNCc1ccccc1`, the composite z-score in test [1] was -0.375; in test [2], -0.192; in test [3], -0.288; in test [5], 0.2; in [6] it was 0.539; in [7], 0.397. The composite z-score is 0.349 in test [8]; 0.183 in [9]; 0.209 in [10]; 0.297 in test [11]; 0.689 in test [13]; -0.389 in test [14]. Moreover, the composite z-score in test [15] is -0.163; in test [16], -0.213; in [17], -0.291; in test [18], -0.213; in [19], 0.195; in test [20], 0.34. Further, the results for the z-score in [4] and in [12] were 0.258 (inactive) and 0.141, respectively.
On to `COc1ccc(CCNC(=O)[C@@]2(C)c3ccccc3C(=O)N(c3ccc(C)cn3)[C@H]2c2ccc(CO)cc2)cc1`, for which the composite z-score in test [1] was -0.697; in test [2] it was -0.0508; in test [3], 0.156; in [5], -1.2; in test [6], -0.831; in test [7], -1.03. Besides, the composite z-score in test [8] is -1.06; in test [9], -0.905; in [10], 0.453; in [11] it was -0.992; in [13] it was -0.839; in test [14], -0.4. The composite z-score in test [15] was -0.141; in test [16], -0.096; in [17], 1.9; in test [18], -0.118; in test [19] it was 0.56; in test [20], -0.438. Besides, the values for the z-score in test [4] and in test [12] were 0.981 (inactive) and -0.583, respectively.
For the molecule `CCCCC(=C=CC[C@H](O)c1cccc(OCCO)c1)C[C@H](O)c1ccccn1`, the composite z-score in test [1] is 0.827; in [2], -0.218; in test [3], -0.302; in [5] it was 0.453; in test [6], -0.364; in test [7], 0.0715. In addition, the composite z-score in test [8] was 0.0048; in [9], 0.296; in [10], 0.434; in [11], -0.146; in [13], 0.258; in [14] it was 0.481. The composite z-score was -0.784 in test [15]; -0.0239 in test [16]; -0.13 in [17]; -0.23 in [18]; 0.0971 in [19]; -0.0891 in test [20]. Moreover, the results for the z-score in test [4] and in test [12] were -2.17 (inactive) and -1.05, respectively.
`O=C1O[C@@H](c2ccccc2)[C@@H](c2ccccc2)N2[C@@H](c3ccccc3OCCO)[C@]3(C(=O)Nc4ccccc43)[C@@H](C(=O)O)[C@H]12`: the composite z-score in test [1] is 1.61; in [2], -0.124; in test [3] it was 0.148; in test [5], 0.798; in [6], -0.269; in test [7], -0.447. For the same molecule, the composite z-score was 0.0073 in test [8]; -0.499 in [9]; -0.143 in [10]; 1.32 in test [11]; -0.0445 in test [13]; 0.995 in test [14]. Moreover, the composite z-score in [15] is -0.842; in test [16] it was -0.0924; in test [17] it was -0.229; in [18], -0.18; in [19], 0.584; in test [20], 1.04. The z-score in [4] is -1.71 (inactive); in test [12], -0.73.
In the case of `O=C(O)[C@H](Cc1ccccc1)n1cc(-c2ccccc2)nn1`, the composite z-score in [1] was 0.0064; in [2], -0.284; in test [3] it was -0.367; in test [5], 0.467; in [6] it was 0.569; in test [7] it was 0.293. Moreover, the composite z-score in [8] is 0.179; in test [9] it was 0.31; in test [10], 0.267; in test [11] it was 0.52; in test [13], 0.506; in test [14], 0.14. For the same molecule, the composite z-score was -0.372 in test [15]; -0.152 in test [16]; -0.237 in [17]; 0.297 in [18]; 0.635 in test [19]; 0.327 in test [20]. For the same molecule, the z-score in test [4] was -0.544 (inactive); in [12], 0.36.
